The source of these data is ChEMBL document CHEMBL1961873, “Compounds: GSK PKIS; Assays: Nanosyn kinase panel” (2012).

Assay [1] deals with Proto-oncogene tyrosine-protein kinase receptor Ret (Homo sapiens), P07949 [Y791F]. The note with it: at 1 µM.
Assay [2] concerns the target Macrophage-stimulating protein receptor (Homo sapiens) (UniProt Q04912). The note with it: at 0.1 µM.
Assay [3] has the same target. The note with it: at 1 µM.
Assay [4] concerns the target Proto-oncogene tyrosine-protein kinase ROS (Homo sapiens) (UniProt P08922). The note with it: at 0.1 µM.
Assay [5] has the same target. The note with it: at 1 µM.
In assay [6] the target is Proto-oncogene tyrosine-protein kinase Src (Homo sapiens) (UniProt P12931). The note with it: at 0.1 µM.
Chain of Proto-oncogene tyrosine-protein kinase Src (Homo sapiens) (P12931 2-536 limits assumed): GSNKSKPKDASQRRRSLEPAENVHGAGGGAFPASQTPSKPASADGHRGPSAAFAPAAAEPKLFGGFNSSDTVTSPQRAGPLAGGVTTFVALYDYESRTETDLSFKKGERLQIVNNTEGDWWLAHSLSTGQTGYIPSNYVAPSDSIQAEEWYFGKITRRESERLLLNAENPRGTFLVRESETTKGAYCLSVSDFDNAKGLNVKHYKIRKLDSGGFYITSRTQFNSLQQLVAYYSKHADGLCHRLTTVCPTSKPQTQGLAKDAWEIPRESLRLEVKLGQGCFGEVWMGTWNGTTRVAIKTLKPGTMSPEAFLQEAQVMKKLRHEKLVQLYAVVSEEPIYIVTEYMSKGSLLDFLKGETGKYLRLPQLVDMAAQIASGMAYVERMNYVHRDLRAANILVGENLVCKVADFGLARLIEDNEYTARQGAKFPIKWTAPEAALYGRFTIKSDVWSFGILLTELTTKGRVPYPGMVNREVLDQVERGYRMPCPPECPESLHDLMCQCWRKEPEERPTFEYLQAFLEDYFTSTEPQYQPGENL
Assay [7] shares this target. As to conditions: at 1 µM.
Assay [8] has as its target Tyrosine-protein kinase Srms (Homo sapiens) (UniProt Q9H3Y6). The note with it: at 0.1 µM.
For assay [9] the target is unchanged. The note with it: at 1 µM.
Assay [10] addresses Tyrosine-protein kinase SYK (Homo sapiens) (UniProt P43405). As to conditions: at 0.1 µM.

Chain of Macrophage-stimulating protein receptor (Homo sapiens) (Q04912 25-304 limits assumed): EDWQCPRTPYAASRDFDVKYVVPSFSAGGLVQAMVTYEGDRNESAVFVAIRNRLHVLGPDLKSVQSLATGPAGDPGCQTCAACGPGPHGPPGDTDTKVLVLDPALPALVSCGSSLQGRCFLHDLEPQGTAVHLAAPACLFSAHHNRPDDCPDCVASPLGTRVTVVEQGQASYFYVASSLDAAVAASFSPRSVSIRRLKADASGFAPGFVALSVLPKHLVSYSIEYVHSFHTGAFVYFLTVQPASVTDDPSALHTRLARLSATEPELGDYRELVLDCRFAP
Chain of Macrophage-stimulating protein receptor (Homo sapiens) (Q04912 310-1400 limits assumed): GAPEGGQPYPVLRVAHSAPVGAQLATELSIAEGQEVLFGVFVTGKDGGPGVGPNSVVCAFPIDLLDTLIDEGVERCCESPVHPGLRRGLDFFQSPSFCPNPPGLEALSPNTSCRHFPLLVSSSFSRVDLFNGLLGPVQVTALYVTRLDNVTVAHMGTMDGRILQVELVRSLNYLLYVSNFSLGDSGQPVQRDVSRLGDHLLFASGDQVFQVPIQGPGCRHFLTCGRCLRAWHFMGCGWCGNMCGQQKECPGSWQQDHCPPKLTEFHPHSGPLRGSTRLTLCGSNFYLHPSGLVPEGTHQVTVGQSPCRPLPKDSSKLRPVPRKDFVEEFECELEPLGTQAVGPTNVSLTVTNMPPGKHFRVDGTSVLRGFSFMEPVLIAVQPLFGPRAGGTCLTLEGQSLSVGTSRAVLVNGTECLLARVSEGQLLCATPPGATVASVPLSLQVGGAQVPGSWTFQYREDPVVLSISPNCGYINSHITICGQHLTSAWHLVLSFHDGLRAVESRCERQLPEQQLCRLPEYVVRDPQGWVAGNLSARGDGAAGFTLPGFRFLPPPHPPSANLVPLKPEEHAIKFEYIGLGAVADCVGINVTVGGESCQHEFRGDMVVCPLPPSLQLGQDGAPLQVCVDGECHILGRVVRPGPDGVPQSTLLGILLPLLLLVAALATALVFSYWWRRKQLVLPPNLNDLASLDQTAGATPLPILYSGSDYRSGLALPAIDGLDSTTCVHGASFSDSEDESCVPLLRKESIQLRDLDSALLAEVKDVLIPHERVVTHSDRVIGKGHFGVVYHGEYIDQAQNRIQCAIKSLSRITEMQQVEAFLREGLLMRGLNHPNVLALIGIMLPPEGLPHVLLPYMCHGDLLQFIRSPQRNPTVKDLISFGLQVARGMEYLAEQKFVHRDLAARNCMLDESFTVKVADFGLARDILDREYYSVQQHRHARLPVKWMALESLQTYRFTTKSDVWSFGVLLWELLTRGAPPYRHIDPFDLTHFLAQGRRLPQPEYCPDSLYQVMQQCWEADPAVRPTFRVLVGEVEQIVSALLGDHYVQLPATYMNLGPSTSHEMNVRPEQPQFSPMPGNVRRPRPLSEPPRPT
Chain of Proto-oncogene tyrosine-protein kinase ROS (Homo sapiens) (P08922 whole entry): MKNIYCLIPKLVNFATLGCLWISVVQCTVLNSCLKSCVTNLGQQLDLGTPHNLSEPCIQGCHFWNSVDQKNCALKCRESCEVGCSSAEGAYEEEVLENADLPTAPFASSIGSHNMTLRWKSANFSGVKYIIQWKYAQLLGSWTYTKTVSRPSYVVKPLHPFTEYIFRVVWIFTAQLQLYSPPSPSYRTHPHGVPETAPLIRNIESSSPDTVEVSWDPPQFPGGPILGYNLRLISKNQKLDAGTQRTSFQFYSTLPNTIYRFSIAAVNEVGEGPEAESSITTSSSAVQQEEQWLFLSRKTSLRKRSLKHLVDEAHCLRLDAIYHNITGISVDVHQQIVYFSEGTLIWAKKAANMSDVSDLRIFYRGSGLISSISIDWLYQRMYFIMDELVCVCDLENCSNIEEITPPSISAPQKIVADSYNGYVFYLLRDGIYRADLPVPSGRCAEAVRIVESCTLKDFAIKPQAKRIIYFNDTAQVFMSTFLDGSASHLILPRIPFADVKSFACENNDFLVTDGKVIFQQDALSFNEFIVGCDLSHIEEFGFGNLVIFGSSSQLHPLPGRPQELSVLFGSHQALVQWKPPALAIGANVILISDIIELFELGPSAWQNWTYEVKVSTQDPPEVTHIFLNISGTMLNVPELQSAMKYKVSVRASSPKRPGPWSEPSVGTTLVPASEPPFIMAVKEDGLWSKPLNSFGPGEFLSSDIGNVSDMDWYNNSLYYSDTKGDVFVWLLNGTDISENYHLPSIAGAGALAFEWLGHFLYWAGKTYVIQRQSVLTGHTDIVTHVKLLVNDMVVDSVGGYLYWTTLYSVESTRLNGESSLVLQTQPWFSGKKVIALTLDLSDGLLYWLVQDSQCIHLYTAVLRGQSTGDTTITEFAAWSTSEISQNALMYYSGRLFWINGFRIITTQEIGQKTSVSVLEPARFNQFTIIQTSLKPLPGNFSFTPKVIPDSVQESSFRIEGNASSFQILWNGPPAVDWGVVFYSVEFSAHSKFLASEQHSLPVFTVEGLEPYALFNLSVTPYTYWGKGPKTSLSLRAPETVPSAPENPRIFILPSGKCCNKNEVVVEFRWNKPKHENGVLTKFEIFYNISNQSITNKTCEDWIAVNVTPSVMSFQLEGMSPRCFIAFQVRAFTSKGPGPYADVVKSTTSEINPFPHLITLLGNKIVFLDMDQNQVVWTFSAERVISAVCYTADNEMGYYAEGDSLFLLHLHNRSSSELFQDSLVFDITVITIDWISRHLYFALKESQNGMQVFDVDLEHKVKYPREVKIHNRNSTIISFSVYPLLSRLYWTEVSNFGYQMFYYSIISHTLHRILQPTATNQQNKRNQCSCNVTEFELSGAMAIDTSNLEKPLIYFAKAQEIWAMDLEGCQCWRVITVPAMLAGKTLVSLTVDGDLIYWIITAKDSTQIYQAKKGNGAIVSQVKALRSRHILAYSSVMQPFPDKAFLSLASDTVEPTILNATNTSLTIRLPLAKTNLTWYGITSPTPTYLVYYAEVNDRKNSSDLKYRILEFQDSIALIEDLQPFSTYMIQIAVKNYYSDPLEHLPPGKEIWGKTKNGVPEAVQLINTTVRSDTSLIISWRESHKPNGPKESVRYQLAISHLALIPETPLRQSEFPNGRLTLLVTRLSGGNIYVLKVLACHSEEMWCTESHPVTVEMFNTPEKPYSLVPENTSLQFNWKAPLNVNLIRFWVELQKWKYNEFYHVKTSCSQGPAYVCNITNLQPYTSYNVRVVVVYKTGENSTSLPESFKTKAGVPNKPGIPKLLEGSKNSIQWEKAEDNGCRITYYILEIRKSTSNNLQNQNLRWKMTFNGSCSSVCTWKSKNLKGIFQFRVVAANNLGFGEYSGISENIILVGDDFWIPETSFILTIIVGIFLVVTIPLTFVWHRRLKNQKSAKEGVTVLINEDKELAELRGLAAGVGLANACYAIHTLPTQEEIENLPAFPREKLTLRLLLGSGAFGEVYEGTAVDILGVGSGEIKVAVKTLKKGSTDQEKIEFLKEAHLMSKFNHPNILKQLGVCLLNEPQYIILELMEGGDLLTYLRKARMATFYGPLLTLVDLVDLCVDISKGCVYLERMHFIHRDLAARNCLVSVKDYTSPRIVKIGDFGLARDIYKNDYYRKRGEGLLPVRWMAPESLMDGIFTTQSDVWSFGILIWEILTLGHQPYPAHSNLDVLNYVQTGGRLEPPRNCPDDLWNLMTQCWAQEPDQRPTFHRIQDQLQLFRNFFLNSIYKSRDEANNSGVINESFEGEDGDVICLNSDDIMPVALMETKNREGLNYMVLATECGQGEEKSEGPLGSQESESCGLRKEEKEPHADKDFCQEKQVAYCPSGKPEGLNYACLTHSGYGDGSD
Chain of Tyrosine-protein kinase Srms (Homo sapiens) (Q9H3Y6 whole entry): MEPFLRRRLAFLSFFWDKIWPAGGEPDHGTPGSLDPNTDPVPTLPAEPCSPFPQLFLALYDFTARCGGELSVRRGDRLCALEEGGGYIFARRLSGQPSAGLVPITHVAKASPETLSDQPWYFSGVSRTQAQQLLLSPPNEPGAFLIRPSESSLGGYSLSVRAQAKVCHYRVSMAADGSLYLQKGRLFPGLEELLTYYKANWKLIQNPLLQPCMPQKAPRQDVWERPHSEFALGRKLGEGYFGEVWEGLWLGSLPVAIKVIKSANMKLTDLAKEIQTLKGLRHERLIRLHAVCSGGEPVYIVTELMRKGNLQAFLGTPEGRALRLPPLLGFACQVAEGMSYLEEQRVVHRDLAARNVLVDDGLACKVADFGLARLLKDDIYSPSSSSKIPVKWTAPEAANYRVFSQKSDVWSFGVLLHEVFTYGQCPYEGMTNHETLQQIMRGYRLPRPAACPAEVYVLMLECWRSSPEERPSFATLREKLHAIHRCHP

By inhibition is commonly meant the relative decrease from the control value, in per cent. For the compound `O=C1NC(=O)C(c2ccc(Cl)cc2)=C1Nc1ccc(Cl)c(C(=O)O)c1`, the inhibition was -1.73% in assay [1]; -4.02% in assay [2]; 2.12% in [3]; 1.45% in assay [4]; 3.13% in assay [5]; 0.48% in [6]. Besides, the inhibition is -1.52% in assay [7], 0.85% in assay [8], 2.75% in [9] and -1% in [10].
On to `Nc1ncnc2occ(-c3ccc(NC(=O)Nc4cccc(C(F)(F)F)c4)cc3)c12`, for which the inhibition amounted to 86.3% in assay [1]; 2.56% in [2]; 27.7% in [3]; 6% in [4]; 21.7% in assay [5]; 14.4% in assay [6]. For the same compound, the inhibition in assay [7] is 52.8%; in assay [8], -4.22%; in assay [9], -3.07%; in assay [10] it was -4.82%.
On to `Cc1nnc(-c2ccc(C)c(-c3ccc(C(=O)Nc4cccc(C#N)c4)cc3)c2)o1`, for which the inhibition in assay [1] was determined as 15.7%; in assay [2] it was 1.95%; in assay [3], 3.79%; in [4] it was 1.81%; in assay [5] it was 1.44%; in assay [6], 3.95%. Besides, the inhibition is 6.82% in [7], -0.52% in assay [8], 0.42% in assay [9] and 3.5% in [10].
Regarding `CCn1c(-c2nonc2N)nc2cncc(C(=O)N3CCNCC3)c21`, the inhibition in assay [1] was 5.78%; in assay [2] it was 3.02%; in [3] it was 4.33%; in assay [4], 7.86%; in assay [5] it was 7.97%; in assay [6], 14.1%. Also, the inhibition in assay [7] was 16.4%; in assay [8], -3.72%; in [9], -2.89%; in [10], -1.71%.
`CS(=O)(=O)CCNCc1ccc(-c2ccc3ncnc(Nc4ccc(OCc5ccccc5)c(Cl)c4)c3c2)o1`: the inhibition in assay [1] is 12.1%; in [2], 3.3%; in [3], 5.38%; in [4], 3.99%; in assay [5] it was 4.36%; in assay [6] it was 0.6%. Also, the inhibition in assay [7] was 3.9%; in assay [8], -0.03%; in [9] it was -0.79%; in assay [10], 1.87%.
`CS(=O)(=O)CCN(CC#N)Cc1ccc(-c2ccc3ncnc(Nc4ccc(OCc5cccc(F)c5)c(Cl)c4)c3c2)o1`: the inhibition was found to be 3.1% in assay [1]; 0.07% in [2]; 0.14% in assay [3]; 6.53% in assay [4]; 4.3% in [5]; 3.38% in assay [6]. Besides, the inhibition in [7] was 4.01%; in [8], 1.13%; in assay [9] it was -1.83%; in assay [10] it was 1.85%.
`CCn1c(-c2nonc2N)nc2c(C#CC(C)(C)O)nc(CN3CCCC3)cc21`: the inhibition in [1] is 14.5%; in assay [2], 27.6%; in [3] it was -5.13%; in [4], 2.54%; in assay [5] it was 3.85%; in assay [6], 0.78%. Further, the inhibition in [7] was 0.68%; in [8], -1.37%; in assay [9], -0.75%; in assay [10], 6.45%.
On to `CN(C)c1cc2c(Nc3ccc4nc(Cc5ccccc5)[nH]c4c3)ncnc2cn1`, for which the inhibition in [1] was 27.9%; in [2], 7.08%; in assay [3], 3.46%; in assay [4], 6.18%; in [5] it was 11.8%; in assay [6], -0.18%. Further, the inhibition in assay [7] is 20.1%; in assay [8], 1.22%; in [9] it was 8.06%; in assay [10], -5.04%.
In the case of `COc1ccc(-c2nn3ncccc3c2-c2ccnc(Nc3ccc(Cl)c(C(F)(F)F)c3)n2)cc1`, the inhibition in assay [1] is 13.3%; in assay [2] it was -1.78%; in assay [3], 2.44%; in [4], 2.34%; in assay [5], 2.35%; in assay [6] it was 1.05%. Besides, the inhibition was 9.68% in assay [7], 0.23% in assay [8], 1.79% in assay [9] and -1.43% in assay [10].
Consider `COC(=O)Nc1nc2cc(Oc3cccc(NC(=O)Nc4cc(C(F)(F)F)ccc4F)c3)ccc2[nH]1`, for which the inhibition in assay [1] is 38.9%; in assay [2] it was 6.28%; in [3], -2.46%; in [4], 1.83%; in assay [5], 2.46%; in assay [6], 9.23%. In addition, the inhibition was 5.13% in [7], 0.35% in assay [8], -1.15% in assay [9] and 0.17% in [10].
For `NC(=O)c1cccc(Nc2nccc(Nc3cccc4[nH]ncc34)n2)c1`, the inhibition worked out at 79.7% in [1]; 1.43% in assay [2]; 4.78% in [3]; 21.8% in [4]; 66% in assay [5]; 86.3% in assay [6]. In addition, the inhibition in assay [7] was 94.9%; in [8], 8.24%; in [9] it was 41.9%; in assay [10] it was -5.51%.
As for `COc1ccc(-c2ccncc2)cc1C(N)=O`, the inhibition in assay [1] came out at 6.78%; in assay [2], 9.12%; in assay [3], 1.15%; in assay [4] it was 5.72%; in assay [5] it was 17.5%; in assay [6], 11.3%. The inhibition in assay [7] is 12.4%; in assay [8] it was -0.54%; in [9], -5.88%; in assay [10], -1.18%.
For `NCc1ccc(-c2nc(-c3ccc(Cl)c(O)c3)c(-c3ccncc3)[nH]2)cc1`, the inhibition in assay [1] is 76.3%; in assay [2], -0.28%; in assay [3] it was 2.55%; in assay [4], 2.98%; in assay [5], 8.44%; in assay [6], 19.8%. In addition, the inhibition in assay [7] is 63.3%; in assay [8], 3.6%; in assay [9], 21.7%; in [10] it was -2.73%.
Consider `NC(=O)c1ccc(-c2nc(-c3ccccn3)c(-c3ccc4c(c3)OCO4)[nH]2)cc1`, for which the inhibition is 13.7% in assay [1]; -0.12% in [2]; -1.49% in assay [3]; 2.07% in assay [4]; 2.89% in assay [5]; 3.87% in assay [6]. Moreover, the inhibition in [7] turned out to be 4.86%; in [8], 2.17%; in [9], 1.98%; in assay [10], 0.63%.
Consider `CC(=O)Nc1cccc(C#Cc2cncnc2Nc2ccc(OCc3cccc(F)c3)c(Cl)c2)n1`, for which the inhibition in [1] was 13.9%; in assay [2] it was 0.21%; in assay [3], 0.21%; in assay [4] it was 2.41%; in [5], -0.69%; in assay [6], 2.96%. Also, the inhibition worked out at 0.48% in assay [7], 1.99% in assay [8], 6.25% in assay [9] and 5.47% in [10].
Take `CCc1cccc(NC(=O)Nc2ccc(Oc3ccc4nc(NC(=O)OC)[nH]c4c3)cc2)c1`: the inhibition was 74.6% in assay [1]; 5.94% in [2]; 5.62% in assay [3]; -0.48% in assay [4]; 0.49% in [5]; 0.79% in [6]. Besides, the inhibition in [7] turned out to be 5.84%; in [8], 0.61%; in assay [9], 1.28%; in assay [10], 2.75%.
Turning to `O=C1NC(=O)C(c2ccccc2Cl)=C1Nc1cccc(O)c1`, the inhibition in assay [1] was determined as 6.27%; in [2], 1.7%; in assay [3], 4.87%; in assay [4], 3.13%; in assay [5] it was 6.28%; in assay [6], 3.41%. Moreover, the inhibition in assay [7] is 7.83%; in [8] it was -0.89%; in assay [9] it was -2.12%; in assay [10], 0.85%.
